Reference: PubChem BioAssay AID1347426 (Functional Genomics Laboratory (NCATS/FGL), 2020)
The whole screen tested about 31,000 sequences, of which about 1,400 (4.5%) were called active. Shown is part of a subset that was picked to be rich in actives. A number with no mark means an inactive call.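 How the source made its calls: active means median seed-adjusted z-score above 1 or below -1; inactive means the rest.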

experiment: Novel Modifiers of Survival Motor Neuron (SMN) Protein: Gene Identification via Genome-wide siRNA Screen; conditions: HEK293T SMN2-luciferase reporter, siRNA knockdown, 72 h; actives lie on both sides;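 further: luminescence tracks full-length SMN protein made from the SMN2 reporter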
Outline: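 HEK293T cells stably expressing an SMN2 splicing/cDNA-luciferase reporter were reverse-transfected with a druggable-genome siRNA library and read by luminescence at 72 hours; hits defined by MAD score above 1.0 or below -1.0.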

Row | Sequence | median seed-adjusted z-score
1 | CCAUUAUUGCUGCCCGGAATT against PGM5 | -0.0543
2 | GGUAAUGCUUUAUUCCAAATT against ZNF677 | -0.441
3 | AGCUCUUAUUAGCUGCAUATT against MS4A7 | 0.0794
4 | GAAGCUCUACUCACAGUUUTT against GSTM2 | -0.464
5 | GGAACUACGUCCACACCCATT against GHRHR | 0
6 | UGACCACACUUCUCAGCUATT against IL9R | -1.33 (active)
7 | GGAACACGCAUGUCUGGAATT against NOS1 | 0.0195
8 | GCUCCACCGAGAUUCCUGATT against TCEB1 | 1.08 (active)
9 | GGAGCGGAAUGAACUCAAATT against RILP | 0.503
10 | GUGACCAUCUUGGACAUUATT against CELSR1 | -0.466
11 | GGCCUUUCCUUUACUGUCATT against ABCC4 | -1.66 (active)
12 | GGUGAUGAGAGAUCCCAAUTT against PABPC4 | -0.42
13 | GGAAGAAAGUAUAAUAGAATT against MAFG | 0
14 | GGCUAACUACUGAGCUGAATT against C1RL | -0.148
15 | GCGCGCUACUUUGGGAUAATT against POLR2E | -1.25 (active)
16 | CCAAAUUCCGCUCUCAUGATT against SFRS9 | -0.144
17 | GGAGUGUGCUGAAGACCUATT against GFER | 0.402
18 | GACCCGCUUUCUACCGUUATT against ENTPD4 | 0.324
19 | GCAGCUUUAACCAUUAAAATT against LTB4R | 0.498
20 | GUUCAUGCAUGGGUGGAAATT against CD200R2 | -0.772
21 | CCCGGAUUGUUCCUACUGATT against ALG9 | -0.267
22 | CCCUCUCAGUACUACGCUATT against ZMYND10 | 0.255

Row | Sequence | median seed-adjusted z-score
23 | GAAUUGGAGAGGCAACAAATT against LMO7 | 0.417
24 | ACUUUGCAAUCGCUCAAAATT against NPTX1 | -0.117
25 | GCUGCAACCUUGACUACUATT against RRM1 | -5.51 (active)
26 | CGAUCGACUCGGUGACUUUTT against COL7A1 | 1.08 (active)
27 | GGAGAAUGGUUCGACUGUUTT against CKAP5 | -1.87 (active)
28 | UGAUUGCACGAACAGCAAATT against MED21 | -1.3 (active)
29 | GCAUCUCUAUUGUAGCCCUTT against GHRHR | 0
30 | GGAAGACCUUACACGGUUATT against EIF3E | 0.549
31 | GGAAUAGAACAAUUGAAAATT against ZDHHC3 | 0.229
32 | CCACGAACAAUAAUCCCAATT against KCNA3 | 0.213
33 | GCACCAAAGUAUACAACGATT against PRKAR2B | -0.777
34 | CAUUGUCAAUAUAACGAUUTT against GPR98 | -0.509
35 | CAGGUACCGUCAUCACAUUTT against PCDHA7 | 0.552
36 | GAAAUGUGGUACUAAAGCATT against RALBP1 | -0.0514
37 | GAUAGUGACAGGUUAAUGATT against TIGD6 | -0.443
38 | CUUCGUAUGUUUACAAGAATT against GUCY2C | -0.0181
39 | CCUGAACACACCUUACAUATT against RNASE8 | 0.00771
40 | GCACGUAAGCUGAACACUATT against PRC1 | -0.0195
41 | GGUGUGAACUGCGAAGUGATT against NOTCH3 | 0.395
42 | CUACCAAUAUGAUAGGUUATT against DDX17 | 0.231
43 | GUACCGAGAGAAUAACAAATT against SYP | -0.0289
44 | GCAUUGUCUCUCUUAUGUUTT against SYVN1 | -1.41 (active)

Row | Sequence | median seed-adjusted z-score
45 | CCAUCGAGUUCAUCGAUAATT against DUSP8 | -0.0326
46 | ACAGCUCCGUGUUGACUCATT against FOXG1 | 0.749
47 | GACUCGUGGUUUGAAGUGATT against ZNRF1 | -0.808
48 | GGAUCGCACUCAUGUGGAATT against A4GALT | -0.286
49 | GCAUUAAUAACAUUACGUUTT against ZNF236 | 0.683
50 | GGCUUUAAGAUCACGCAGATT against SNRPA | -2.09 (active)
51 | GCUUUGUGGUGUGGAGUAUTT against LTB4R | 0.498
52 | GGGAGUAUAUUUUGAUGAATT against RARS2 | -0.0247
53 | CCAUAGCCCAAAUCAAGGATT against SIK2 | 0.055
54 | GCUCCAAUGUCUACAGAAATT against MRGPRE | -0.65
55 | UCAACUGACUCAUACCUGUTT against KCNMB1 | -0.465
56 | GGUCCGGAAUGUGAACUUUTT against SERPINE2 | 0.0144
57 | AGAAGAUCCGAAAGAAAUATT against GABARAP | 0.418
58 | GGAUGGCAGGGAUUCCGAATT against ZNF213 | 1.37 (active)
59 | CGAUAUUUAUCCUUACCUATT against SLC9A2 | -1.02 (active)
60 | GCUUUGGAAGAAUACGUUATT against NR2F2 | 0.129
61 | GUUGAGGUCUGGUAACAGATT against TMED1 | 0
62 | GGACGGAAGAUUUUCGUAUTT against SR140 | 1.16 (active)
63 | GGUUUGAAGGGUUGACUCATT against STK38L | 0.079
64 | CAAGAACUACAGAUUCGUATT against PPP1R13B | 0.0943
65 | AGCUAACAGCGGCUCAAGATT against NR1H2 | 0.069
66 | ACCAUAGCCUCUCACCCUATT against RASA4 | -1.11 (active)

Row | Sequence | median seed-adjusted z-score
67 | CGUAUAUAGAGUUCUCAGATT against PABPN1 | -0.757
68 | GGGAUACAUUUAAGCGCAATT against SYTL2 | 0.211
69 | GAAUGAAUUCUCUACUCUATT against ERBB3 | -0.561
70 | GGUUUUGCACAGCGAGGAATT against B3GALT4 | 0.233
71 | CGAACCUAAUGCUCAACAATT against PREX2 | -0.0625
72 | GUCUCUGACGGGUCCAUUATT against BMP1 | -0.298
73 | GGAAACUUCUCACCUAUGATT against MAGED1 | 0.524
74 | CAACUGUUAUCAGAACGAUTT against ARFIP2 | 0.748
75 | CGGGUUUCAUCAAAGUGCATT against RASSF5 | 0.11
76 | GGACAUGACAGCAACCUUUTT against EGR1 | 0.0836
77 | AAUUCGAUAUGUUCAGCAATT against GPX4 | -1.18 (active)
78 | CCAUGUUUGAACAAGCCCATT against MYL7 | -1.21 (active)
79 | CCAUCUCUUUGGUAGUACUTT against TBC1D23 | 0.0932
80 | GGUUCAAUGGAAAAGGGAATT against DLX6 | 0.0275
81 | GCUCAAGAGCUUGCACAGATT against SLC25A42 | -1.02 (active)
82 | GAACUAGCACGCAUCAAGATT against PPM1G | 0.073
83 | AGGUUUAUGUGACCAAGCATT against KCTD8 | 0.0212
84 | GGGCGAUGUCCAUCCACAATT against PIF1 | -0.0455
85 | GAGUUCCUCUUGGAUCUAATT against CASQ2 | 0.4
86 | GUCUUGUAGAAAUCUCAGATT against RFC3 | 0.733
87 | CCAUCUGCUUUCCCGAGUATT against GNAZ | -0.604
88 | GGUCUUUAUUCGGAAGCGATT against ZNF525 | 0.134

Row | Sequence | median seed-adjusted z-score
89 | CGAACGAGCUAUCACAGAATT against TFB1M | 0.172
90 | GCGGGAGCAUUAUCUCAAATT against ZNF341 | 0.356
91 | UGCUGUUCGUGGAUUUCAATT against CDX4 | 0.181
92 | GCGAGCCGCUUAUGUGGAATT against TCF21 | -0.15
93 | CUAGUUUGUUGCAAAAUAATT against CDKN2C | -0.0789
94 | ACAGCCGCAUGAACAAGGATT against B3GNT7 | -1.05 (active)
95 | CCUUGCUUGUGAGAGCAGATT against NPAS1 | -0.386
96 | CGAUUCACCAGGAACGACATT against ZBTB7B | -0.242
97 | AGAGCACCAGAAGACACAATT against GJC3 | -0.137
98 | CAUUCAUCAUCCACCCAGATT against MUPCDH | -0.329
99 | CUUCCUAGGUUACAAGUAATT against FAM84B | -0.431
100 | CAACCAGACUAUUCGGACATT against PPP1R10 | 1.41 (active)
101 | AACUCGCUGUUGUACCUGATT against CPSF1 | 3.29 (active)
102 | GUGCAUAAGUGUUAGGGAATT against SLC17A2 | 0.141
103 | CAGUAUACGUGGUGCACGATT against PFKL | 0
104 | GCAAUUACAUUGUACGCUUTT against ETFDH | 0.154
105 | CCAGGCUAUCUUUCCGAUATT against PTPN3 | -0.535
106 | CCUGUACGAUGAGAUAGAATT against CYFIP2 | -0.322
107 | GACCUUCCACAGUACAUCATT against MAST3 | -0.642
108 | GCAUAGCCCUCAACAAGAATT against IRF6 | -1.79 (active)
109 | CCGCGAAUCCAUGACAAUATT against UGCG | 0.492
